CXXC DNA block – inhibitors of human MLL CXXC domain-DNA interaction; MLL-CXXC / FITC-HOXA9 DNA fluorescence polarization; Potency, µM (highest dose often 115 µM), inactives show top-dose activity change, negative = inhibition, actives largely listed as inhibitors; 0.037% of 290,000 active; AID 2662; active means well fitted inhibition curve with a large enough effect in the polarisation, with a control signal flat, not every such curve was filed as active; inconclusive means small, poorly fitted or top-dose-only effect, or effect the other way, or a change in a side signal; inactive means no such curve, though single readings can be large or run the other way; the % refers to the polarisation; further: potency means the concentration at half of the fitted maximal effect
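Fluorescence polarization: 7 uM MLL-CXXC (stock) preincubated 5 min with compounds, then 50 nM fluorescein-HOX-A9 DNA (stock) added; 30 min ambient. Buffer 50 mM Tris-HCl pH 7.5, 50 mM NaCl, 1 mM DTT, 0.05% BSA.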
MBNL1-CUG inh – MBNL1-poly(CUG) RNA binding inhibition. Potency, µM (doses to about 57.5 µM), for the others: at the highest dose activity change, negative = inhibition, actives largely listed as inhibitors. AID 2675. TR-FRET MBNL1-His/biotin-(CUG)12 binding, 665/545 ratio. 0.036% of 280,000 active; active means well fitted inhibition curve with a large enough effect in the signal ratio, with a control signal flat, not every such curve was filed as active; inconclusive means small, poorly fitted or top-dose-only effect, or effect the other way, or a change in a side signal; inactive means no such curve, though single readings can be large or run the other way; the % refers to the signal ratio; further: potency means the concentration at half of the fitted maximal effect; on the % scale 0 is the no-effect control and ±100 the full control effect
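Compounds (final 92 nM to 58 uM) are added to His-tagged MBNL1 and biotin-(CUG)12, then terbium anti-His antibody and streptavidin-XL665 (5 nM final). After 60 min at room temperature, the 665/545 nm ratio is read.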
Menin MLL FP TR – inhibitors of human menin-MLL interaction, mutant MLL peptide; AID 1768; O00255; Potency, µM (top dose mostly 61.6 µM), without a hit: at the highest dose FP activity change, negative = inhibition, actives largely listed as inhibitors; 0.23% of 270,000 active; Menin + Texas Red MLL mutant peptide, fluorescence polarization; active means well fitted inhibition curve with a large enough effect in the polarisation, with a control signal flat, not every such curve was filed as active; inconclusive means small, poorly fitted or top-dose-only effect, or effect the other way, or a change in a side signal; inactive means no such curve, though single readings can be large or run the other way; the % refers to the polarisation; further: potency means the concentration at half of the fitted maximal effect; % of control where 0% means no effect
Menin MLL FP FL – displaces fluorescein MLL peptide from human menin | Fluorescence polarization, fluorescein-MLL peptide displacement from menin | FP activity change, % at 61.4 µM | 290,000 tested, under 10 active | AID 1766; active means well fitted curve in the direction sought with a large enough effect in the polarisation, not every such curve was filed as active; inconclusive means small, poorly fitted or top-dose-only effect, or effect the other way, or a change in a side signal; inactive means no such curve, though single readings can be large or run the other way; the % refers to the polarisation; further: % of control where 0% means no effect
Active calls of the source: *; [ ] = dose if it differs, or a comment. This is one part of a sample in which hits are shown more often than they occur.

How did CCOC(=O)c1c(C)oc2c1c(C=NCc1ccccn1)c(O)c1ccccc12 do in these assays?
CXXC DNA block: -13%; MBNL1-CUG inh: inconclusive; Menin MLL FP TR: 3.5µM*; Menin MLL FP FL: inconclusive

How did O=C1C2=CC[C@@H]3C(=O)N(c4ccc(F)cc4F)C(=O)[C@H]3[C@H]2[C@H](O)[C@H]2O[C@H]12 do in these assays?
Menin MLL FP TR: 11%[11.7 µM]; Menin MLL FP FL: -16[11.7 µM]

Results for COc1cc(O)c2c(c1)oc(=O)c1c3cc(O)c(O)cc3oc21 ?
Menin MLL FP TR: inconclusive; Menin MLL FP FL: 0

Results for COc1ccc(OCC(O)CN2CCN(c3ccc(OC)cc3)CC2)cc1 (stereo not given) ?
CXXC DNA block: -6%; MBNL1-CUG inh: -6%; Menin MLL FP TR: 35µM*; Menin MLL FP FL: -28

Results for COCCn1c(=O)cnc2cnc(N3CCN(C)CC3)nc21 ?
Menin MLL FP TR: 35µM*; Menin MLL FP FL: -25

What do the screens show for `CC(C)N1CC2=C(OC(N)=C(C#N)C2c2cccnc2)/C(=C/c2cccnc2)C1` (stereo not given)?
CXXC DNA block: -22%; MBNL1-CUG inh: 9%; Menin MLL FP TR: 25µM*; Menin MLL FP FL: -10

How did N#CCCn1c(=O)c(CCc2ccccc2)nc2cnc(N3CCOCC3)nc21 do in these assays?
Menin MLL FP TR: 40µM*; Menin MLL FP FL: inconclusive

Results for O=c1[nH]n(-c2ccccc2)c(=O)c(Cl)c1Cl ?
CXXC DNA block: 0%; MBNL1-CUG inh: 15%; Menin MLL FP TR: 13µM*; Menin MLL FP FL: 2

Results for COc1ccc(N2CCN(CC(O)COC(c3ccccc3)c3ccccc3)CC2)cc1 (stereo not given) ?
CXXC DNA block: 7%; MBNL1-CUG inh: 9%; Menin MLL FP TR: -11%; Menin MLL FP FL: 0

What do the screens show for `COc1ccc(NCc2ccc(OC)c(Cn3ccnc3)c2)c(OC)c1`?
CXXC DNA block: 11%; MBNL1-CUG inh: 10%; Menin MLL FP TR: 13µM*; Menin MLL FP FL: 4

What do the screens show for `O=C(CC1SC(=NCCc2ccccc2)N(/N=C/c2cccs2)C1=O)Nc1ccc(Cl)cc1` (stereo not given)?
CXXC DNA block: 19%; MBNL1-CUG inh: -13%; Menin MLL FP TR: 40µM*; Menin MLL FP FL: 4

What do the screens show for `Cc1ccc(-c2nc3ccccc3s2)cc1NC(=S)NC(=O)/C=C/c1ccco1`?
CXXC DNA block: 5%; MBNL1-CUG inh: -14%; Menin MLL FP TR: inconclusive; Menin MLL FP FL: 10

How did N[C@H](CSSC[C@@H](N)C(=O)O)C(=O)O do in these assays?
Menin MLL FP TR: 15%; Menin MLL FP FL: 2

Results for COC(=O)c1ccc(NC(=S)NC(=O)c2cc(-c3ccccc3)nc3ccccc23)cc1 ?
CXXC DNA block: 19%; MBNL1-CUG inh: 3%; Menin MLL FP TR: 13µM*; Menin MLL FP FL: 1

Results for O=c1c2c([nH]n1-c1ccccc1)CCCC2 ?
CXXC DNA block: -5%; MBNL1-CUG inh: 1%; Menin MLL FP TR: inconclusive; Menin MLL FP FL: -10

What do the screens show for `CCn1cc([N+](=O)[O-])c(C(=O)N2N=C(c3ccc4ccccc4c3)CC2c2cc(Br)ccc2O)n1` (stereo not given)?
CXXC DNA block: 18%; MBNL1-CUG inh: 1%; Menin MLL FP TR: 11µM*; Menin MLL FP FL: -3

What do the screens show for `COc1cccc(-c2cc(C(=O)Nc3nc4ccccc4s3)c3ccccc3n2)c1`?
CXXC DNA block: 1%; MBNL1-CUG inh: 3%; Menin MLL FP TR: 28µM*; Menin MLL FP FL: 4

How did CCN(CC)c1ccc2cc(-c3nnc(-c4ccccc4)o3)c(=O)oc2c1 do in these assays?
CXXC DNA block: inconclusive; MBNL1-CUG inh: 20%; Menin MLL FP TR: 8%; Menin MLL FP FL: inconclusive

How did COc1ccc2nc(NC(=O)C3CCN(S(=O)(=O)c4cccs4)CC3)sc2c1 do in these assays?
CXXC DNA block: 15%; MBNL1-CUG inh: 2%; Menin MLL FP FL: 0

Results for COc1ccc2cc3cc(C(=O)NCCCN4CCOCC4)oc3nc2c1 ?
CXXC DNA block: -9%; MBNL1-CUG inh: inconclusive; Menin MLL FP TR: 28µM*; Menin MLL FP FL: 3

How did C[C@]12C=CC(=O)N[C@@H]1CC[C@@H]1C2CC[C@]2(C)C(C(=O)Nc3cc(C(F)(F)F)ccc3C(F)(F)F)CC[C@@H]12 (stereo not given in full) do in these assays?
CXXC DNA block: 0%; Menin MLL FP TR: -3%; Menin MLL FP FL: 6

What do the screens show for `CC(C)(C)n1nnnc1C(c1cccs1)N1CCCC2(CCCCC2)C1` (stereo not given)?
CXXC DNA block: 1%; MBNL1-CUG inh: inconclusive; Menin MLL FP TR: -17%; Menin MLL FP FL: 2

How did O=C(N/N=C\c1cn(-c2ccccc2)nc1-c1ccccc1)c1ccc(Br)o1 do in these assays?
CXXC DNA block: 21%; MBNL1-CUG inh: -10%; Menin MLL FP TR: 32µM*; Menin MLL FP FL: -1

What do the screens show for `CC1NC(=O)NC1CCCCCC(=O)Nc1ccc(F)c(Cl)c1` (stereo not given)?
CXXC DNA block: 17%; Menin MLL FP TR: 11%; Menin MLL FP FL: 0

What do the screens show for `COc1ccc(N2CCN(C(=O)c3cc(=O)c4cc(C)cc(C)c4o3)CC2)cc1`?
CXXC DNA block: 17%; MBNL1-CUG inh: 2%; Menin MLL FP TR: 11µM*; Menin MLL FP FL: -13

How did CCn1c2ccccc2c2cc(/C=N/NC(=O)c3ccccc3)ccc21 do in these assays?
CXXC DNA block: 19%; MBNL1-CUG inh: 62%; Menin MLL FP TR: 25µM*; Menin MLL FP FL: 3

How did Cc1ccc(-c2nc3ccccc3s2)cc1NC(=S)NC(=O)c1cccc2ccccc12 do in these assays?
CXXC DNA block: 5%; MBNL1-CUG inh: -11%; Menin MLL FP TR: 11µM*
